“And” between values parts separate entries of the source, which are not always exact repeats. Equal values may be shown once. About 45 (2%) of roughly 2,000 compounds were called active. The list comes from a sample in which actives are over-represented; it also holds similar structures and randomly drawn compounds. A number with no mark means an inactive call.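 Rule for the calls: active = inhibition above the screen-wide mean inhibition plus 3 SD (cut at about 44% in these data); inactive = the rest.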

The target of the test is Perilipin-1 (Homo sapiens) + 1-acylglycerol-3-phosphate O-acyltransferase ABHD5 (Homo sapiens) (UniProt O60240+Q8WTS1). Put plainly: blockers of ABHD5 binding to perilipin-1 – cell lysate, split luciferase complementation, luminescence, NIH validation set, pilot screen (AID 493027).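 Note: 0% = DMSO wells with the 100% control not disclosed.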 The settings on record: split G. princeps luciferase complementation, 4 h, at 7.9 µM, hits give high values.
Perilipin-1 (Homo sapiens) + 1-acylglycerol-3-phosphate O-acyltransferase ABHD5 (Homo sapiens), sequence (O60240 whole entry, looked up): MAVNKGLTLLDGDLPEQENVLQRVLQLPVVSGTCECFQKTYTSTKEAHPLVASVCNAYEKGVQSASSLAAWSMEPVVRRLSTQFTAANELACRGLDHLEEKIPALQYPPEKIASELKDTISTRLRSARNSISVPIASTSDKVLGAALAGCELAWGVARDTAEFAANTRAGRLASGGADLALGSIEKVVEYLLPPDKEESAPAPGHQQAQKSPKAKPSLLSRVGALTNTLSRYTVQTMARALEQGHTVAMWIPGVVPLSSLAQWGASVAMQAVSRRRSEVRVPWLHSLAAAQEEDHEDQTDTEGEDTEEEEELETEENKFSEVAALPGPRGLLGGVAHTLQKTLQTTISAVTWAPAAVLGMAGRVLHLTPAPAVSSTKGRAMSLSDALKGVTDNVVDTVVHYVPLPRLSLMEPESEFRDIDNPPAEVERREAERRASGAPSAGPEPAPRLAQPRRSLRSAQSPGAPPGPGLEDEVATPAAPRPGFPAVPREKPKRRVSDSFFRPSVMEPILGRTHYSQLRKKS
Perilipin-1 (Homo sapiens) + 1-acylglycerol-3-phosphate O-acyltransferase ABHD5 (Homo sapiens), sequence (Q8WTS1 whole entry, looked up): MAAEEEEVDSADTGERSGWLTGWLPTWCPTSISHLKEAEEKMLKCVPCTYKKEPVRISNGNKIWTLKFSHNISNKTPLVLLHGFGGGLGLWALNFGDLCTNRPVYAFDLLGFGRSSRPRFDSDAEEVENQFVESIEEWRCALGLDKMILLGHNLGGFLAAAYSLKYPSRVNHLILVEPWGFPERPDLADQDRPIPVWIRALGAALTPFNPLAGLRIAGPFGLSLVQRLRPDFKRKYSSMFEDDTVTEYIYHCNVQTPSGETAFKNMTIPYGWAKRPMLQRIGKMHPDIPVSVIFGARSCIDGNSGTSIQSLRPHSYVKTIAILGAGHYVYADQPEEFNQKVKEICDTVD
As for `CCOc1ccc(N2C(=O)NC(=O)/C(=C\c3cc(OC)c(OC)cc3[N+](=O)[O-])C2=O)cc1`, the inhibition (as a rule, the change of the read-out against control, counted positive when it falls) was 63.9% (active).
In the case of `C#CCN(C)C(C)Cc1ccccc1` (stereo not given) it was -10.3%.
For `O=C1C(=O)c2ccccc2-c2ccccc21` the value was 29.2%.
For the compound `O=c1[nH]c(=S)n(-c2ccccc2)c(O)c1/C=N/N1CCCCC1c1cccnc1` (stereo not given), the inhibition is -7.25%.
With `COc1cc(/C=C2\C(=O)NC(=O)N(c3ccccc3)C2=O)c([N+](=O)[O-])cc1OC`, the inhibition was 58.1% (active).
For `NNC(=O)c1ccc(Cl)cc1` the value was 1.77%; for `C[N+]1(C)[C@@H]2CC(OC(=O)[C@H](CO)c3ccccc3)C[C@H]1[C@@H]1O[C@@H]12` (stereo not given in full), -5.12% and 3.91%.
For `Cc1ccc(-n2c(C)cc(/C=C3/C(=O)NC(=O)N(C)C3=O)c2C)cc1`, the inhibition is 38.2%.
Regarding `[N-]=[N+]=CC(=O)OC[C@H](N)C(=O)O`, the inhibition was 0.75%.
In the case of `O=c1c2ccccc2[se]n1-c1ccccc1` it was 90.3% (active).
With `O=C1CCCC2=C1C(c1cccnc1)Nc1ccccc1N2` (stereo not given), the inhibition is -3.96%.
For `COP(=S)(OC)SCN1C(=O)c2ccccc2C1=O`, the inhibition is 83.3% (active).
For `Clc1ccc(C2NCCc3[nH]cnc32)cc1` (stereo not given) the value was 1.77%.
For `Cc1nc2ccccc2c(=O)n1-c1ccc(C(=O)O)cc1` the value was 5.87%.
In the case of `CCn1c(O)c(C(=O)CC2NCCc3ccccc32)c(=O)n(CC)c1=S` (stereo not given), the inhibition is -1.08%.
For `CC(C)NC(C)C(=O)c1ccc2ccccc2c1` (stereo not given), the inhibition was -0.73%.
For `Cc1ccc(/C=C2/C(=O)NC(=O)N(C)C2=O)cc1`, the inhibition was -3.1%.
As to `O=c1c2ccccc2nc(/C=C/c2ccc3c(c2)OCO3)n1-c1ccccc1`, the inhibition is 1.81%.
For `Cc1cc2c(C(C)C)c(O)c(O)c(C=O)c2c(O)c1-c1c(C)cc2c(C(C)C)c(O)c(O)c(C=O)c2c1O` the value was 50.9% (active).
Take `CC12CN3CC(C)(CN(C1)C3c1cccs1)C2=O` (stereo not given): the inhibition was -10.9%.
On to `Cc1c2ccncc2c(C)c2c1[nH]c1ccccc12`, for which the inhibition was -2.7%.
As for `O=C1C=Cc2ccccc2C1=O`, the inhibition is 25.2%.
Take `CC[C@@H]1C(=O)OC[C@@H]1Cc1cncn1C`: the inhibition is -9.03% and -8.34%.
As for `CCOC(=O)c1cncn1C(C)c1ccccc1` (stereo not given), the inhibition was 1.91%.
Regarding `CC(C)C[C@H]1C(=O)N2CCCC2[C@]2(O)O[C@](NC(=O)[C@@H]3C=C4c5cccc6[nH]cc(c56)CC4N(C)C3)(C(C)C)C(=O)N12` (stereo not given in full), the inhibition is 22.5%.
